Experiments:
Experiment in all cases: log2 ratio of Biotin-Ahx-Ub-VS probe labelling (fragment/DMSO); higher = less target engagement (more negative = stronger competition), active = hit call of the paper (q ≤ 0.05, log2 ratio ≤ -1)
Settings in all cases: compound concentration: 200 uM; treatment time: 3 h
USP42 = molecular target: T1, USP42 (UniProt Q9H9J4)
T1 sequence (whole entry): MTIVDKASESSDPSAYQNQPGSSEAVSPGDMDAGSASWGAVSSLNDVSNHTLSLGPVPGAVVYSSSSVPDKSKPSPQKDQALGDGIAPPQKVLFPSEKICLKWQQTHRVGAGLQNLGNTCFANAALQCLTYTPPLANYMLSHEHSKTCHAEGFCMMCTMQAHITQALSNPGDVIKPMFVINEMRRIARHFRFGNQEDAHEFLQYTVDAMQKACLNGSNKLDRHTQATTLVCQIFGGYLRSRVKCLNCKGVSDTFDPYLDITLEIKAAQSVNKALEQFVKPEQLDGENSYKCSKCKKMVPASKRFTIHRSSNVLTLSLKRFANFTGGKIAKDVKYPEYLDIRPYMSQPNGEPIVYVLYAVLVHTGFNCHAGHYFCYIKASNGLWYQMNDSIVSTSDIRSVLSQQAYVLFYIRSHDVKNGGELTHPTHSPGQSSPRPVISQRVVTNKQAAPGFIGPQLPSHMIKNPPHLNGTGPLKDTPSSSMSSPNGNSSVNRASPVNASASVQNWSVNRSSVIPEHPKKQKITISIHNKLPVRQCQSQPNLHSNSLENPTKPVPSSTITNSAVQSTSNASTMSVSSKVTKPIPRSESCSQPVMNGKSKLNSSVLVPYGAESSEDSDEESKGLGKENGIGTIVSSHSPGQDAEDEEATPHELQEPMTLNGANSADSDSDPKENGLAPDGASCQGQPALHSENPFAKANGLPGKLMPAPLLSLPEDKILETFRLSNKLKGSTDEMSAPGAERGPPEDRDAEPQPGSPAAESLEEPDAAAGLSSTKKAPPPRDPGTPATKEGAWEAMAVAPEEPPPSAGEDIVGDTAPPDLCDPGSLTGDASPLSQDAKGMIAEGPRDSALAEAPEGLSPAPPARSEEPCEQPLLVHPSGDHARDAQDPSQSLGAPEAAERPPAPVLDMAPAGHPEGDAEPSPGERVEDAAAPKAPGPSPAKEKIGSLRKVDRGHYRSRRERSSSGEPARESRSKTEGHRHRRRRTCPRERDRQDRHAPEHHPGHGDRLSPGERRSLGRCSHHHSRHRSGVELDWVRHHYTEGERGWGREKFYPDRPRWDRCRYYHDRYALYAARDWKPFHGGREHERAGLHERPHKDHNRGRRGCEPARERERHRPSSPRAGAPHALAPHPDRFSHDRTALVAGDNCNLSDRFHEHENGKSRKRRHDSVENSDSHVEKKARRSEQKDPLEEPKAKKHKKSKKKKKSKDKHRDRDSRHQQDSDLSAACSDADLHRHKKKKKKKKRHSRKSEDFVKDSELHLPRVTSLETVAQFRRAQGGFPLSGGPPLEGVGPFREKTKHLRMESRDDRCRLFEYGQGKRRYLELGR
Summary of the method: (§1)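 Using Biotin-Ahx-Ub-VS at 0.5 µM final for 1 h, DUBs were labelled in HEK293T lysate (495 µg per sample) that had first been treated in triplicate with fragment at 200 µM or vehicle for 3 h. NeutrAvidin enrichment, LysC and trypsin digestion and diaPASEF LC-MS/MS followed. Spectronaut label-free quantities were global-median-normalised. Values are average log2 fragment/vehicle ratios by unpaired t-test, using proteins with ≥2 unique peptides.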

USP46 = USP46 (UniProt P62068)
Sequence of USP46 (P62068 whole entry): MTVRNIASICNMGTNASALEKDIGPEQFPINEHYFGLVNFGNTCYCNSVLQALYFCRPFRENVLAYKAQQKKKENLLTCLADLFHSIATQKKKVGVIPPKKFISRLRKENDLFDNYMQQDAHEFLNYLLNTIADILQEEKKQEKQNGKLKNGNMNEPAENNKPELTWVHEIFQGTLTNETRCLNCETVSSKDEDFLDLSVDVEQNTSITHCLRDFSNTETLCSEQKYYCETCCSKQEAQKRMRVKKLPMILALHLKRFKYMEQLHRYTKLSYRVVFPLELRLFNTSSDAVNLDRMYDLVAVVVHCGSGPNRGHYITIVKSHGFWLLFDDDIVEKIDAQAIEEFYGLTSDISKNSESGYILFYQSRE
Summary of the method: as §1

USP47 = molecular target: T2, USP47 (UniProt Q96K76)
T2 sequence (whole entry): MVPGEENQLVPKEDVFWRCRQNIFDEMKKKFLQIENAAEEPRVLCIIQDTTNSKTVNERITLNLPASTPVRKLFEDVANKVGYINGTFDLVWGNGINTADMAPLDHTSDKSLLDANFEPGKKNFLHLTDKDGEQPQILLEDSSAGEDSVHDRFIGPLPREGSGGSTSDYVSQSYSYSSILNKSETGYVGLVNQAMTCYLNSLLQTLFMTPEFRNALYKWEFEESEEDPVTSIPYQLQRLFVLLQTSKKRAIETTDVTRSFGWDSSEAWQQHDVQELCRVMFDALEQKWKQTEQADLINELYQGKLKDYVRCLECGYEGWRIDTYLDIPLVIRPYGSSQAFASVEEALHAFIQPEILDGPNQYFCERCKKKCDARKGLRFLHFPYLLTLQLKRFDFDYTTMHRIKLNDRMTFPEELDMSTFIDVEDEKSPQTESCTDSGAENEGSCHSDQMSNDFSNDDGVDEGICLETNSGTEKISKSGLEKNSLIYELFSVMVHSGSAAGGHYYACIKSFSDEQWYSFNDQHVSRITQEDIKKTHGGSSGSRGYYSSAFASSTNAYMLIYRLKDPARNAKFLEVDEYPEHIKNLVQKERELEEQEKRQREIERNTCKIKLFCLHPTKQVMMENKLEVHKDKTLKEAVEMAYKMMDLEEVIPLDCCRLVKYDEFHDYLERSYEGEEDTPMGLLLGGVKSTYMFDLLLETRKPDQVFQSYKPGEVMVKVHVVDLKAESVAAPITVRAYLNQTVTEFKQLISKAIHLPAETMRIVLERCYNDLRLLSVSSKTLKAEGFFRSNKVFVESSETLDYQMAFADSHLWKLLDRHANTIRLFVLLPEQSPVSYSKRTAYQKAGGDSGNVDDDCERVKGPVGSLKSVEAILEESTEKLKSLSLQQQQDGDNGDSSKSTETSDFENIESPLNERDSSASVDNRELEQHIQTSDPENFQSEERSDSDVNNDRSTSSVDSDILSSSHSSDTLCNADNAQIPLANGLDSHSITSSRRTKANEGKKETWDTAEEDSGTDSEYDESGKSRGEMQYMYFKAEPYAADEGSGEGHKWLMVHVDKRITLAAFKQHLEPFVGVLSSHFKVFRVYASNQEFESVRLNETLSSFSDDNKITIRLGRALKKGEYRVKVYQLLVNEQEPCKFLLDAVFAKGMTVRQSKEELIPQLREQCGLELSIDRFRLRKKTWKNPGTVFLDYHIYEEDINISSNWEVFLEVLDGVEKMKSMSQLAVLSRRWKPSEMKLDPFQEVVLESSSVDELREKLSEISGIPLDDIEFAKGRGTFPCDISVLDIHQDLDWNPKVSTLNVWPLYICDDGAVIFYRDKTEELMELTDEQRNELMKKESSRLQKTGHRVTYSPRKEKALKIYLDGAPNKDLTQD
Summary of the method: as §1

USP48 = molecular target: T3, USP48 (UniProt Q86UV5)
T3 sequence (whole entry): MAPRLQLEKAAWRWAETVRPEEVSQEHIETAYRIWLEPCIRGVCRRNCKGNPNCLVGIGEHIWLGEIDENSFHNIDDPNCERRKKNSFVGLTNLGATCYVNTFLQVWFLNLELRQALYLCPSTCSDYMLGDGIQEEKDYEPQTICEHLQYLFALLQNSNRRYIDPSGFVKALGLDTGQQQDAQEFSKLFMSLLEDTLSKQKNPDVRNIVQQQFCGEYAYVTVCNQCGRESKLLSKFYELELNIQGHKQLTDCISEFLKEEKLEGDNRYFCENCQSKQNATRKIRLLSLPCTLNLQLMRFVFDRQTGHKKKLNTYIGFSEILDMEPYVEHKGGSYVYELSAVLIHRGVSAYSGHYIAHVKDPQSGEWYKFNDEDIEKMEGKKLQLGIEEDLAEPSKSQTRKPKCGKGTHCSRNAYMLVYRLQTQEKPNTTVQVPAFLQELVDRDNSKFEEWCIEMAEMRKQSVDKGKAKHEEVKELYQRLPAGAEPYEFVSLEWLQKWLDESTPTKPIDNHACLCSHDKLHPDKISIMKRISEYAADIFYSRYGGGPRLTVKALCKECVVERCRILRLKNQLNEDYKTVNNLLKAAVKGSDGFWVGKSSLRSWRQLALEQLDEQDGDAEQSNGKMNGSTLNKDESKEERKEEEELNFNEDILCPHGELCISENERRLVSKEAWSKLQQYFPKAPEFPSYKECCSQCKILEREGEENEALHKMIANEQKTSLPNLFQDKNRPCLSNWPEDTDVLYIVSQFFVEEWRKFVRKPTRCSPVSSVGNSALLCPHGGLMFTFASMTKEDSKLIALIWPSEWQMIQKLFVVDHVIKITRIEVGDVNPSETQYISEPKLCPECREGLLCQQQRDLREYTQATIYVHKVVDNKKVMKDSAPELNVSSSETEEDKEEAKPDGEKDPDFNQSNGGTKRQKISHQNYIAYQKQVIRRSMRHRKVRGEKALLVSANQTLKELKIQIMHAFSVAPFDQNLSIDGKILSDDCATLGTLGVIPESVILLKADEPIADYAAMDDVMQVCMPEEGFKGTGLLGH
Summary of the method: as §1

USP5 = molecular target: T4, USP5 (UniProt P45974)
T4 sequence (whole entry): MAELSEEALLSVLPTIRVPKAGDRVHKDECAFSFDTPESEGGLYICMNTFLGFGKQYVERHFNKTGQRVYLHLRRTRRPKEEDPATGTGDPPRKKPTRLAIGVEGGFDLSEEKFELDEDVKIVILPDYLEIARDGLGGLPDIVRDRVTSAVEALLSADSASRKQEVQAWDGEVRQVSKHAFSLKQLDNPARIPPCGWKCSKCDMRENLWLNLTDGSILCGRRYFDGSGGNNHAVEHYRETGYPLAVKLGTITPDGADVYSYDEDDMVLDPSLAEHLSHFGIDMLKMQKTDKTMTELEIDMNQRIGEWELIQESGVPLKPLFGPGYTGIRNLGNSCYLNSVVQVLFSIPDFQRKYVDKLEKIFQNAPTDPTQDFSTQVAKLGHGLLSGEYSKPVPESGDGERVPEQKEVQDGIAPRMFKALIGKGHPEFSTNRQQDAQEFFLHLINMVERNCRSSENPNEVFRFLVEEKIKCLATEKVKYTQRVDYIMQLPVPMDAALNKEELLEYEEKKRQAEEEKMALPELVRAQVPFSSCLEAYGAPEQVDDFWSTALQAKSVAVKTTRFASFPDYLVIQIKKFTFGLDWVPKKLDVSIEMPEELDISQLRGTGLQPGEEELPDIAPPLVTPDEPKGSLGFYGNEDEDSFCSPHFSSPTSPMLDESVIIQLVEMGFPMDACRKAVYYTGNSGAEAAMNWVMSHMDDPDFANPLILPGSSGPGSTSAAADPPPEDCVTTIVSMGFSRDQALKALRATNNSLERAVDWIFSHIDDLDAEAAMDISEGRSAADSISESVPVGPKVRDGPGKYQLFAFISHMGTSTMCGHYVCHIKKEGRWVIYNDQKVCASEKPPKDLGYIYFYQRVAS
Summary of the method: as §1

USP54 = USP54 (UniProt Q70EL1)
Sequence of USP54 (Q70EL1 whole entry): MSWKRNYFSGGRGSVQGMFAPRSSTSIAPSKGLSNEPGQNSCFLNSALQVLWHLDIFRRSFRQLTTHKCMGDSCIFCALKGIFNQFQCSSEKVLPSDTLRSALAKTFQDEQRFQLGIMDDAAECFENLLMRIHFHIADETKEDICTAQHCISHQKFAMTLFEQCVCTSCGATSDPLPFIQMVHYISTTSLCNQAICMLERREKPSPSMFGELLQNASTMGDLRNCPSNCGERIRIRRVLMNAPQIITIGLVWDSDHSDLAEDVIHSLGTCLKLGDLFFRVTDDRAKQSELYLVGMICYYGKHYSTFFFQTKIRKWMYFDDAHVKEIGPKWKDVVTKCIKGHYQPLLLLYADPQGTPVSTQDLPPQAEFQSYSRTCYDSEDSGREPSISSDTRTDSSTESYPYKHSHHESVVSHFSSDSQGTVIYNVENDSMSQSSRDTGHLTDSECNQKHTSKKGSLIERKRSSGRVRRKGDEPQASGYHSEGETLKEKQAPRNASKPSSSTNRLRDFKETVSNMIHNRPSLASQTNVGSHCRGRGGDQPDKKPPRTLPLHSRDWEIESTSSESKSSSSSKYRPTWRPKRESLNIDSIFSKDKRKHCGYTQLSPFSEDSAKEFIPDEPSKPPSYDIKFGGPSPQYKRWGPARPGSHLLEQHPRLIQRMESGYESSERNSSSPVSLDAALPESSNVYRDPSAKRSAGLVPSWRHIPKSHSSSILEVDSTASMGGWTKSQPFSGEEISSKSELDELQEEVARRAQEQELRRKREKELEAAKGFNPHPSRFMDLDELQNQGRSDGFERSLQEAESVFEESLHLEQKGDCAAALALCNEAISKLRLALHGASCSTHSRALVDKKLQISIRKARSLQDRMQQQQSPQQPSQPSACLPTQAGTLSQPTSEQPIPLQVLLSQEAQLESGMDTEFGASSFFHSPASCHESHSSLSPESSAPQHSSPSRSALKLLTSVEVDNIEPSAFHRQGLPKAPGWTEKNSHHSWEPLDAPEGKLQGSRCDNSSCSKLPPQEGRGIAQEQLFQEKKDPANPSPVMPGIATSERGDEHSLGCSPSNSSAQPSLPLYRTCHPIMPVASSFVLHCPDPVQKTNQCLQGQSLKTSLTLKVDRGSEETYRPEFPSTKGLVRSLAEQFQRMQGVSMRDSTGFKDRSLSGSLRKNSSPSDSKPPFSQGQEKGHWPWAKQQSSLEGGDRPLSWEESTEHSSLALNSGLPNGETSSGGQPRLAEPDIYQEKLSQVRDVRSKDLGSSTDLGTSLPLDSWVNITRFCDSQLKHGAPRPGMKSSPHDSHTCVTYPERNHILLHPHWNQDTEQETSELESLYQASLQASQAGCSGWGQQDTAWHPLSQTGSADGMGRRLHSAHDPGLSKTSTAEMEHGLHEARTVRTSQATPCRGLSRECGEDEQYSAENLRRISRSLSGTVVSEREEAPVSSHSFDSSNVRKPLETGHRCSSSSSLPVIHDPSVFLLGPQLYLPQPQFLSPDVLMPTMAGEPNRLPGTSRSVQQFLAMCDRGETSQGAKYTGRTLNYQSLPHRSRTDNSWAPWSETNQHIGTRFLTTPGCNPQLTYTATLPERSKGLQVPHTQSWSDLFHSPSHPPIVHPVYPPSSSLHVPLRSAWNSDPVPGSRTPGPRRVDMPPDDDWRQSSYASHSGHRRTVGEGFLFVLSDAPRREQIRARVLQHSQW
Summary of the method: as §1

USP7 = USP7 (UniProt Q93009)
Sequence of USP7 (Q93009 whole entry, looked up): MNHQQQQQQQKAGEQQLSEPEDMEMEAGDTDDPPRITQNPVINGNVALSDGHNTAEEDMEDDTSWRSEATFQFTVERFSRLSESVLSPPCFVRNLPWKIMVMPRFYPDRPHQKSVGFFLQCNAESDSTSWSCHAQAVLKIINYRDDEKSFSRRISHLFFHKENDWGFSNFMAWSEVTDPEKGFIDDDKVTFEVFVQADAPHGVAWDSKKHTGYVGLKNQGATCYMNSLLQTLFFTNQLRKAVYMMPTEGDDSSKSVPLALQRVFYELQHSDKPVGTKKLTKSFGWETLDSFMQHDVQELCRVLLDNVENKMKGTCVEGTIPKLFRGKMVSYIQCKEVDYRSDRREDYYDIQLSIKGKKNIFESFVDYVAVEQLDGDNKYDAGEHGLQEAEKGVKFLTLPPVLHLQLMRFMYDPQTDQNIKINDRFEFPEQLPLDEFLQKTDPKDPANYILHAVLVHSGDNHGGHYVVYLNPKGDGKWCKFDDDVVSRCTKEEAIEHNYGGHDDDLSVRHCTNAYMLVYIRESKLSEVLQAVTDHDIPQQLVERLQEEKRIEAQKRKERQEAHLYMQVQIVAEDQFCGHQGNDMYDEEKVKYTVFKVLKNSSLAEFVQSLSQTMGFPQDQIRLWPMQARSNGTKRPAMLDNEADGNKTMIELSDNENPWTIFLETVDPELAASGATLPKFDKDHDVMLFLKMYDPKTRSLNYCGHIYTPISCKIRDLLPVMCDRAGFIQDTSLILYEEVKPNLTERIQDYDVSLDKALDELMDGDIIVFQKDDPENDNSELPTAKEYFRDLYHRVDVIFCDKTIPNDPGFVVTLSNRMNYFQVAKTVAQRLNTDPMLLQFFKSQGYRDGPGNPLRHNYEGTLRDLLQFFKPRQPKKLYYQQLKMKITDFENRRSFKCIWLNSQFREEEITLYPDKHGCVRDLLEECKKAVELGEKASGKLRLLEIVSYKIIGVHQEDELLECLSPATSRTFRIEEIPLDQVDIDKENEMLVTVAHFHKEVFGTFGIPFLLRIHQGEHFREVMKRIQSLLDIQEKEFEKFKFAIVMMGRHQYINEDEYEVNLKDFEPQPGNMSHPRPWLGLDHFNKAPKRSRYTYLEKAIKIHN
Summary of the method: as §1

USP8 = molecular target: T5, USP8 (UniProt P40818)
T5 sequence (whole entry): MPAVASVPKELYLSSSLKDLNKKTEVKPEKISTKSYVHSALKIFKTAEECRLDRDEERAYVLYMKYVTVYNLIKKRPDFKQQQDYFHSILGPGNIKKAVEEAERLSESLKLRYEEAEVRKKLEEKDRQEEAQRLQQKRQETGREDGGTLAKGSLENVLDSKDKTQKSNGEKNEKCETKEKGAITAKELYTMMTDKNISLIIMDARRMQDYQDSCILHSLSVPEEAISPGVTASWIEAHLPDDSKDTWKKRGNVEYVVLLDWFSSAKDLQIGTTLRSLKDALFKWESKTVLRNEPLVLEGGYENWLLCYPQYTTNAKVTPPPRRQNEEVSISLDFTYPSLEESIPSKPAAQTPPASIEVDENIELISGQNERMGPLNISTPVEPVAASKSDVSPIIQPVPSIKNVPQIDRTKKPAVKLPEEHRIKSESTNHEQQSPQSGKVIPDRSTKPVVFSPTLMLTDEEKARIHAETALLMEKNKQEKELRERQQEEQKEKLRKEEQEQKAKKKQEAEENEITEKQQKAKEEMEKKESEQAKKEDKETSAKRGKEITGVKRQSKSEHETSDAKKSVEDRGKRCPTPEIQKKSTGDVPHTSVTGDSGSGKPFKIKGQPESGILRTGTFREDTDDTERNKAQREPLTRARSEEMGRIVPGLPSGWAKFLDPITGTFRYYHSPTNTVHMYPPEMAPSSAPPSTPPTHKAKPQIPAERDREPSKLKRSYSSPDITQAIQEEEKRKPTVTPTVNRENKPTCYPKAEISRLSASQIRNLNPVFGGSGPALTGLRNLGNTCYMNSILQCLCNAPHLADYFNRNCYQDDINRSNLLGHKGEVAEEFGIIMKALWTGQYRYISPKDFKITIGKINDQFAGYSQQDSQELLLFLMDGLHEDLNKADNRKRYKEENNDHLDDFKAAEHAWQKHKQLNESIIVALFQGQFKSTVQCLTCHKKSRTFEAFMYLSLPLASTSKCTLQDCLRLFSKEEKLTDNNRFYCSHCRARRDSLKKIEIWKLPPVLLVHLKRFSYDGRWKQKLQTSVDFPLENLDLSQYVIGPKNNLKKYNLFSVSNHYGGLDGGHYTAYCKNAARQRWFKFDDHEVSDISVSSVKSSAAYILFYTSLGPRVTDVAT
Summary of the method: as §1

USP9X = USP9X (UniProt Q93008)
Summary of the method: as §1

UniProt O00487 = molecular target: UniProt O00487
Sequence of UniProt O00487 (O00487 whole entry): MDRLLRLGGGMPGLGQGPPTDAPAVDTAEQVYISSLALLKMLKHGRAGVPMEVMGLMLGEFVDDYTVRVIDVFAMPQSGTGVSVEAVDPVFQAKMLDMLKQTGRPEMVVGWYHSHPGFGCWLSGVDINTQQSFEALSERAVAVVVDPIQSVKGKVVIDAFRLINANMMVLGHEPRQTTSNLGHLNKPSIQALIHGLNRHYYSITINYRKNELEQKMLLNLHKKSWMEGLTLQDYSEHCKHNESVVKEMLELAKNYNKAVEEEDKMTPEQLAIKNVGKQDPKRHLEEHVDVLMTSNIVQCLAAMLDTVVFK
Summary of the method: as §1

Measured: log2 ratio of Biotin-Ahx-Ub-VS probe labelling

COc1ccc(C2CCCN2C(=O)CCl)c(OC)c1 (stereo not given)
active: USP7 -1.23
inactive: USP42 0.426 | USP46 -0.295 | USP47 -0.378 | USP48 -0.744 | USP5 0.0602 | USP54 0.223 | USP8 -0.00675 | USP9X -0.271 | UniProt O00487 -0.0639

From the supplement of paper PMC11732987, “Enantioselective OTUD7B fragment discovery through chemoproteomics screening and high-throughput optimisation” (Communications Chemistry, 2025)
